In PubChem BioAssay:
Activity calls are given as the source filed them.

Tests used:
[1] = small molecules captured by biotinylated probe aFSTL3 – biochemical, small-molecule microarray, fluorescence 635/667, stem cell growth factor project, primary screen (AID 1064); settings: higher = more signal;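 also: measures binding of the biotinylated anti-FSTL3 antibody to printed compounds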
[2] = binders from COS7 lysate, DM2A8 probe, primary screen, torsin A project, cell lysate, small-molecule microarray, fluorescence 635/667 (AID 1065); settings: higher = more signal, COS7 lysate expressing mutant human TOR1A
[3] = small molecules captured by biotinylated probe aFGF2 – biochemical, small-molecule microarray, fluorescence 635/667, stem cell growth factor project, primary screen (AID 1067); settings: higher = more signal;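 also: measures binding of biotinylated aFGF2 protein to printed compounds on slides; z-score merges feature fluorescence and signal-to-noise across triplicate slides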
[4] = small molecules captured by biotinylated probe aFGF10 – biochemical, small-molecule microarray, fluorescence 635/667, stem cell growth factor project, primary screen (AID 1071); settings: higher = more signal;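 also: score merges 667 nm spot intensity and signal to noise from triplicate slides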
[5] = molecular target: Neurogenic locus notch homolog protein 2 (Homo sapiens) (UniProt Q04721); assay: small molecules binding Notch2 protein – biochemical, small-molecule microarray, 635 nm fluorescence, stem cell growth factors, primary screen (AID 1073); settings: higher = more signal
[6] = molecular target: Pro-neuregulin-1, membrane-bound isoform (Homo sapiens) (UniProt Q02297); assay: small molecules binding neuregulin-1 protein – biochemical, small-molecule microarray, fluorescence 635/667, psychiatric disease protein project, primary screen (AID 1075); settings: NRG1 binding, 635 nm fluorescence, higher = more signal;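 also: score combines 667 nm spot fluorescence with signal to noise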
[7] = test system: Neuregulin-1 EGF-like domain; assay: small molecules binding NRG1 EGF domain – biochemical, small-molecule microarray, 635 nm fluorescence, primary screen (AID 1081); settings: higher = more signal;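 also: binding of the protein to compounds printed on small-molecule microarray slides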
[8] = FRG1 expression reporter modulators in myotubes – cell-based, C2C12 myotubes, firefly/Renilla luciferase, luminescence, FRG1 inhibition for FSHD, primary screen (AID 1084); settings: FRG1 promoter luciferase, higher = more signal, called active from +8 up or from −8 down
[9] = small molecules captured by biotinylated probe aFST – biochemical, small-molecule microarray, fluorescence 635/667, stem cell growth factor project, primary screen (AID 1086); settings: higher = more signal;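 also: score merges 667 nm fluorescence with signal-to-noise of each printed compound spot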
[10] = binders of probe aHhip on microarray, primary screen, stem cell growth factor project, biochemical, small-molecule microarray, fluorescence 635/667 (AID 1087); settings: higher = more signal;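 also: score merges spot fluorescence at 667nm with spot signal to noise ratio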

Sequence of Neurogenic locus notch homolog protein 2 (Homo sapiens) (Q04721 whole entry, looked up, canonical isoform): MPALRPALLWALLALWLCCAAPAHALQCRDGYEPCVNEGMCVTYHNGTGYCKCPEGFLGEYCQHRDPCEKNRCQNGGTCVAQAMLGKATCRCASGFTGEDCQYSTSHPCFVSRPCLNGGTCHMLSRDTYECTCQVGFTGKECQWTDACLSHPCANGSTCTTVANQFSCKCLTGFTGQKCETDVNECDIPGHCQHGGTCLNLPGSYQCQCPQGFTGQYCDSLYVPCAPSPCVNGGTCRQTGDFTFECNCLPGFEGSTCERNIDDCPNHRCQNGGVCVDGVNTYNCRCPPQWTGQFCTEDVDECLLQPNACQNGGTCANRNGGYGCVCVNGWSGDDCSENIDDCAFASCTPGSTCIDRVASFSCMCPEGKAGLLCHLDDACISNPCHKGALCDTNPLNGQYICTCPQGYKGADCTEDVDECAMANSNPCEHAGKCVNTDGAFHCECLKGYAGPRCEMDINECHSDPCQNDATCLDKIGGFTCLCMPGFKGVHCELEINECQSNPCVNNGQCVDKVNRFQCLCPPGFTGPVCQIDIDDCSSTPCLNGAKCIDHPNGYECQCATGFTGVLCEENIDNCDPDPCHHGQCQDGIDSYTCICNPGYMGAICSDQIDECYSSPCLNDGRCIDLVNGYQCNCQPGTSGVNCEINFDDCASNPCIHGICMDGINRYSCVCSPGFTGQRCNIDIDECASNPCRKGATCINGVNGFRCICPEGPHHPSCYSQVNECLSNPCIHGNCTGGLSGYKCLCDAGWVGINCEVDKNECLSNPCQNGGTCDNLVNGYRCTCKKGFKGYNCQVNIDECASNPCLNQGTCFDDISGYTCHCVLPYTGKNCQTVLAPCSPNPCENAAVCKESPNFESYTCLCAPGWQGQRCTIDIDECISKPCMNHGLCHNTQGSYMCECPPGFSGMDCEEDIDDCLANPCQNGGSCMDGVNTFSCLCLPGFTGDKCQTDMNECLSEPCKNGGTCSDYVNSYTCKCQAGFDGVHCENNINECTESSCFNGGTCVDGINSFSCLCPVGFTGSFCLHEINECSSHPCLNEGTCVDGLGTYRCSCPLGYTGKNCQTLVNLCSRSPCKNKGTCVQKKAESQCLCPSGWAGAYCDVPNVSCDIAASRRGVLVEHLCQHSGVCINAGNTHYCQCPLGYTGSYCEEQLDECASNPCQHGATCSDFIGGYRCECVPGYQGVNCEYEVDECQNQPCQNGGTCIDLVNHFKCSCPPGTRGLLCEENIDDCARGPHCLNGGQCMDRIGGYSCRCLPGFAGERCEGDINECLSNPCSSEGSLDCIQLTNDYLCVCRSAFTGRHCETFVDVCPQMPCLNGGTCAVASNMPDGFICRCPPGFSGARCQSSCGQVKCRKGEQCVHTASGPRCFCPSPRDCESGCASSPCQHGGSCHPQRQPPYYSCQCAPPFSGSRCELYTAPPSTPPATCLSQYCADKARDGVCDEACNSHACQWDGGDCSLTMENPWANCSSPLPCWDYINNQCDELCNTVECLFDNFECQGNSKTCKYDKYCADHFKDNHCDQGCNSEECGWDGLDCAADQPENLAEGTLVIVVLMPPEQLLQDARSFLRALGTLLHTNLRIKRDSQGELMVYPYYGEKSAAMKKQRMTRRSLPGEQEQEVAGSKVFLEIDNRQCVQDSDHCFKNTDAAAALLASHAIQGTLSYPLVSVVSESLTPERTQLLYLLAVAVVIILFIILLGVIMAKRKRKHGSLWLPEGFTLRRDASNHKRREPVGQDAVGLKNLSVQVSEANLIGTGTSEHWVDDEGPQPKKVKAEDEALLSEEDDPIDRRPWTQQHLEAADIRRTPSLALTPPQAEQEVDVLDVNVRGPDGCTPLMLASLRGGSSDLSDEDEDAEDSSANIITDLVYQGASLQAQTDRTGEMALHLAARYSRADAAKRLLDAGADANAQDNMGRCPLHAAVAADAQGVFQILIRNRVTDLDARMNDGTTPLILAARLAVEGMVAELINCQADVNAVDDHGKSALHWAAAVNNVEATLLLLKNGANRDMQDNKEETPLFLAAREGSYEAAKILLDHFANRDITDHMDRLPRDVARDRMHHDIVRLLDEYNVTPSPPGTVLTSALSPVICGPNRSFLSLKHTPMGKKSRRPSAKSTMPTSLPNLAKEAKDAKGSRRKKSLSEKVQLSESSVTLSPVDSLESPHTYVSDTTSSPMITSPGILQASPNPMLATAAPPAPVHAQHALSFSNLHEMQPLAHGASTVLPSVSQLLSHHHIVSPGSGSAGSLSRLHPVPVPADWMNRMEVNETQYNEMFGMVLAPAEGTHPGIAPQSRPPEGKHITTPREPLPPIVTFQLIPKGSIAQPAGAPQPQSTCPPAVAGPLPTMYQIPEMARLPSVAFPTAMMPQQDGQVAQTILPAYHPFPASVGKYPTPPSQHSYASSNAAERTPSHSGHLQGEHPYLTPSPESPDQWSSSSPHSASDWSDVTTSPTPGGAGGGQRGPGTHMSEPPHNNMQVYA
Sequence of Pro-neuregulin-1, membrane-bound isoform (Homo sapiens) (Q02297 whole entry, looked up, the tested form may be a part, canonical isoform): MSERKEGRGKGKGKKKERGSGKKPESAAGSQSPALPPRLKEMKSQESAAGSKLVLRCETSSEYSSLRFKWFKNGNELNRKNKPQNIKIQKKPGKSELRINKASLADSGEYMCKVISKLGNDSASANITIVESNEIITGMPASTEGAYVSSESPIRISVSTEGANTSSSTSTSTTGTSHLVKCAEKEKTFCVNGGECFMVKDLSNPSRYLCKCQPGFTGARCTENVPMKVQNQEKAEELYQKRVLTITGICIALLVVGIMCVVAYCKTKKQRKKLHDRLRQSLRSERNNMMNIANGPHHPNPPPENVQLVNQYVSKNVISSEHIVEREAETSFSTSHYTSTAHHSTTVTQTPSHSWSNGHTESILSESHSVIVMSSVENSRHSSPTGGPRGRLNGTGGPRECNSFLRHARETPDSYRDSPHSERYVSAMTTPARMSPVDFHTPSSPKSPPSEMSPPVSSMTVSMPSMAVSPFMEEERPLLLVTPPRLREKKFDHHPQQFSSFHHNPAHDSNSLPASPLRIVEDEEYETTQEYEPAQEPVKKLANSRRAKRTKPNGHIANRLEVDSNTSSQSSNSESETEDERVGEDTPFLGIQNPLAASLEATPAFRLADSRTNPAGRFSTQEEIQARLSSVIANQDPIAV

| SMILES | composite z-score [1] | composite z-score [2] | composite z-score [3] | composite z-score [4] | composite z-score [5] | composite z-score [6] | composite z-score [7] | z-score [8] | composite z-score [9] | composite z-score [10] |
| --- | --- | --- | --- | --- | --- | --- | --- | --- | --- | --- |
| Cc1ccc(S[C@]2(C(=O)NCc3ccccc3)CC(=O)N(Cc3ccccc3)[C@@H]2c2ccc(CO)cc2)cc1 | 0.264 | -0.443 | -0.0165 | 0.793 | -0.338 | 1.33 | 1.09 | -2.33 (inactive) | -0.0886 | -0.169 |
| COCCCNC(=O)[C@@]1(c2ccc([N+](=O)[O-])cc2)CC(=O)N(CC23CC4CC(CC(C4)C2)C3)[C@@H]1c1ccc(CO)cc1 | -0.46 | 0.666 | -0.0453 | 0.264 | 1.36 | 0.43 | 1.17 | -2.08 (inactive) | 0.573 | -0.0296 |
| Cc1cc(C)c(C(O)C2C=CC3C(=O)N(C)C(=O)C3N2Nc2ccccc2)c(C)c1 (stereo not given) | 1.19 | 0.732 | 0.462 | 0.93 | 1.64 | 1.26 | 1.27 | 0.016 (inactive) | 2.01 | 0.872 |
| CCOC(=O)C1=CCC(c2ccc([N+](=O)[O-])cc2)N(S(=O)(=O)c2ccc(C)cc2)C1 (stereo not given) | 0.557 | -0.0288 | -0.0878 | 0.294 | 0.716 | 0.459 | 0.81 | -2.47 (inactive) | 0.406 | -0.174 |
| O=C1O[C@@H](c2ccccc2)[C@@H](c2ccccc2)N2[C@@H](c3ccc(O)cc3)[C@]3(C(=O)Nc4ccc(C#CC5=CCCCC5)cc43)[C@@H](C(=O)O)[C@H]12 | 0.638 | 1.56 | -0.0908 | 0.725 | 0.798 | 1.2 | 1.14 | -0.611 (inactive) | 0.437 | 0.0274 |
| CC(C)NC(=O)[C@@H]1c2ccccc2C(=O)N(Cc2ccccc2Cl)[C@H]1c1ccc(CO)cc1 | 0.717 | 0.337 | -0.145 | -0.277 | -0.387 | 1.49 | 1.39 | -1.84 (inactive) | -0.216 | -0.137 |
| NC(=O)NCC#Cc1ccc2c(c1)[C@]1(C(=O)N2)[C@H](C(=O)NC[C@H](O)c2ccccc2)[C@H]2C(=O)O[C@H](c3ccccc3)[C@H](c3ccccc3)N2[C@@H]1c1ccc(O)cc1 | -0.261 | 0.362 | 0.337 | 0.896 | 0.857 | 1.38 | 0.983 | 1.11 (inactive) | 0.077 | 0.356 |
| CCOC(=O)C1=CCC(c2ccc(C#N)cc2)N(S(=O)(=O)c2ccc(C)cc2)C1 (stereo not given) | 0.657 | 0.359 | 0.165 | 0.446 | 1.67 | 1.32 | 1.27 | -3.85 (inactive) | 1.27 | 0.11 |
| CCOC(=O)C[C@H]1[C@H](OC(=O)c2ccc(-c3ccccc3)cc2)[C@@H](NC(=O)c2ccc(-c3ccccc3)cc2)c2cc(OCCCO)ccc2N1C(=O)Cc1ccc(OC)cc1 | -0.263 | -0.0676 | -0.0525 | 0.0168 | 0.306 | 0.168 | -0.489 | 0.712 (inactive) | 0.425 | -0.226 |
| Cc1ccc(S[C@]2(C(=O)O)CC(=O)N(C3Cc4ccccc4C3)[C@@H]2c2ccc(CO)cc2I)cc1 | 1.43 | -0.269 | -0.0692 | 0.117 | -0.634 | 0.899 | 0.78 | 0.788 (inactive) | -0.154 | -0.0581 |
| COC(=O)[C@@]1(Cc2ccccc2)[C@H]2c3cc(C(=O)N(C)C)n(Cc4cc(C)n(C)n4)c3C[C@H]2CN1C(=O)c1ccccc1 | 0.512 | 0.403 | -0.221 | -0.0117 | 1.69 | 1.51 | 1.27 | 0.0005 (inactive) | 1.51 | 0.628 |
| CC=CC(O)C1C=CC2C(=O)N(c3ccccc3)C(=O)C2N1Nc1ccc(C(C)C)cc1 (stereo not given) | 0.0035 | 0.238 | 0.125 | 0.771 | 1.65 | 1.52 | 1.26 | 0.715 (inactive) | 1.16 | -0.0024 |
| COC(=O)[C@@]1(Cc2ccc(F)cc2)[C@H]2c3cc(C(=O)N4CCCC4)n(Cc4cccc5ccccc45)c3C[C@H]2CN1C(=O)c1ccccc1 | 0.242 | 0.312 | 0.148 | 0.62 | 1.57 | 2.16 | 1.35 | 0.272 (inactive) | 0.558 | 0.762 |
| CCOC(=O)C1=CC[C@@H](c2ccccc2)N(S(=O)(=O)c2ccc(C)cc2)[C@H]1C(=O)OCC | 0.138 | -0.0127 | 0.338 | 0.641 | 1.25 | -0.196 | 1.03 | -2.4 (inactive) | 0.603 | -0.108 |
| CC(C)(C)N1CC=CC23O[C@@H]4C=CCOC(=O)[C@@H]4[C@H]2C(=O)N(CCCCCO)[C@@H]3C1=O (stereo not given in full) | 0.469 | -0.555 | -0.159 | -0.335 | -1.38 | 0.978 | 1.33 | 0.952 (inactive) | 0.411 | -0.339 |
| CN1CCC(CCCO)=CC1c1ccc(CN2CCCC2)cc1 (stereo not given) | 1.16 | 2.31 | 0.0626 | 0.789 | 1.12 | 1.7 | 1.27 | 0.745 (inactive) | 0.612 | -0.0237 |
